Our source for the Potency values is PubChem BioAssay AID687009 (National Center for Advancing Translational Sciences (NCATS), 2013).

The structures appear in SMILES notation. Inconclusive results are not listed. Entries that show only a call come without a potency. Activity calls are given as the source filed them. Calls come from the whole dose curve; as a rule, active = well fitted curve in the direction sought with a large enough effect; inconclusive = small, poorly fitted or top-dose-only effect, or another doubt; inactive = no such curve, though single readings can be large or run the other way.

The assay addresses Lysine-specific histone demethylase 1A (Homo sapiens) (UniProt O60341). Kind of assay: qHTS Assay for Inhibitors of Human Jumonji Domain Containing 2E (JMJD2E): Counterscreen with LSD1. Conditions: Amplex Red/HRP fluorescence; series mostly up to 57.1 µM. The text has this:
The fine interplay among methylation states of several lysine residues on the tails of histone proteins is a major determinant of the transcriptional state of the associated DNA coding regions and is commonly referred to as the histone code. Histone lysine demethylases catalyze the removal of methyl groups from methylated lysine sidechains on histones H3 and H4, thus antagonizing the reactions catalyzed by histone lysine methyltransferases. […] In search for novel inhibitors of JMJD2E demethylase, a member of the largest set of histone demethylases belonging to the Fe(II) and 2-oxoglutarate oxygenase (2OG) superfamily, we performed a quantitative high-throughput screen (Inglese 2006) by using an assay which utilizes a trimethylated peptide substrate corresponding to a fragment of histone H3 (sequence ARKme3STGGK) with detection of the formaldehyde co-product in real time by a formaldehyde dehydrogenase (FDH) coupled reaction. FDH catalyzes oxidation of formaldehyde to formic acid with the concomitant reduction of the non-fluorescent beta-nicotinamide adenine dinucleotide hydrate (NAD+) cofactor to the fluorescent NADH co-product. Compounds that were validated hits were screened against the histone LSD1 histone demethylase. […] NIH Chemical Genomics Center [NCGC] NIH Molecular Libraries Probe Centers Network [MLPCN] MLPCN Grant: MH084681 Assay Submitter (PI): Udo Oppermann, Structural Genomics Consortium, University of Oxford
The assay was performed in a buffer containing 10 mM HEPES, Na pH 7.5, 5 mM MgCl2, 50 mM KCl, 0.01% Nonidet P-40, and 0.1% BSA. LSD1 was sourced from BPS Bioscience (Cat. No. 50100, San Diego, CA) and the substrate peptide was synthesized and purified by Tufts University Core Facilities (Boston, MA). Reagents (3 microL) containing either buffer-only (inhibited control) or LSD1 (120 nM) were dispensed into a 1,536-well Aurora black solid bottom cycloolefin plate (see Table 1 for protocol steps). Compounds (23 nL) were transferred via Kalypsys pintool equipped with a 1,536-pin array. The plate was incubated for 10 min at room temperature, followed by the addition of 1 microL 4 X substrate (10 mM HEPES, pH 7.5, 8 U/mL HRP, 800 µM Amplex Red, and 200 microM H3K4Me2 peptide [Sequence H-ARTXQTARKSTGGKAPRKQLA-NH2, where X = Nepsilon,Nepsilon-dimethyl-L-lysine]) to start the reaction. The plate was then centrifuged at 1,000 rpm for 15 seconds, and the fluorescence intensity was recorded on a ViewLux High-throughput CCD imager (Perkin-Elmer) using standard TAMRA optics (525 nm excitation and 598 nm emission). The plate was then incubated for 30 min at room temperature, and a second read on the ViewLux was performed. The fluorescence intensity difference over the 30 min was used to calculate the respective reaction rate for each well.
In general terms: qHTS replaces the single test concentration by a dilution series.
Consider `O=C(O)c1ccc(O)c2ncc(-c3ccc(N4CCOCC4)cc3)cc12`, for which the Potency entry is “inactive”.
As for `O=C(O)c1ccnc2c(O)cccc12`, the entry is “inactive”; as for `O=C(O)c1ccc(O)c2ncc(-c3cccc(N4CCOCC4)c3)cc12`, “inactive”.
In the case of `CN(C)CCCNC(=O)c1ccc(-c2cnc3c(O)ccc(C(=O)O)c3c2)cc1`, the Potency result was “inactive”.
For the compound `O=C(O)c1ccc(O)c2ncccc12`, the Potency entry was “inactive”.
In the case of `O=C(O)c1ccc(O)c2ncc(C3CCNCC3)cc12`, the Potency result was “inactive”.
With `O=C(O)c1ccc(O)c2ncc(-c3ccc(C(=O)N4CCNCC4)cc3)cc12` the entry was “inactive”.
Take `CN(C)CCCN1CCCN(C(=O)c2cccc(-c3cc(O)c4ncccc4c3)c2)C1`: the Potency is 10.8 µM (active).
Consider `CN1CCN(C(=O)c2ccc(-c3cnc4c(O)ccc(C(=O)O)c4c3)cc2)CC1`, for which the Potency entry is “inactive”.
Turning to `NC(=O)c1ccnc2c(O)cccc12`, the Potency entry was “inactive”.
